From PubChem BioAssay (Tox21)
Results filed as inconclusive are left out. A call without a number means that no potency is given here. Activity calls are given as the source filed them. Calls follow the shape of the dose curve; as a rule, active = well fitted cell-killing curve with a large enough effect in the repeat runs; inconclusive = weak or mixed curves; inactive = flat fitted curve, though single readings scatter.
Potency is read from the fitted curve at half-maximal effect.

Assay: qHTS assay to identify small molecule antagonists of the estrogen receptor beta (ER-beta) signaling pathway - cell viability counter screen (AID 1259382); also: nearly all actives have a fitted effect of over 55% in size
Details: ER-beta-UAS-bla HEK293T viability, CellTiter-Glo luminescence, 16 h; series mostly up to 92.4 µM
Description: U.S. Tox21 Program National Center for Advancing Translational Sciences [NCATS] NIH Chemical Genomics Center [NCGC] U.S. Environmental Protection Agency [EPA] National Institutes of Environmental Health Sciences [NIEHS] National Toxicology Program [NTP] U.S. Food and Drug Administration [FDA] Tox21 Assay Overview: Estrogen receptor (ER), a nuclear hormone receptor, plays an important role in development, metabolic homeostasis and reproduction. Two subtypes of ER, ER-alpha and ER-beta, have similar expression patterns with some uniqueness in both types. Endocrine disrupting chemicals (EDCs) and their interactions with steroid hormone receptors like ER causes disruption of normal endocrine function. To identify the compounds that inhibit ER signaling, an ER-beta-UAS-bla GripTite cell line (Life Technologies, Madison, WI, USA) containing a beta-lactamase reporter gene under the control of an UAS response element was used to screen Tox21 10K compound library. The cytotoxicity of the Tox21 compound library against the ER-beta-bla cell line was tested in parallel by measuring the cell viability using CellTiter-Glo assay in the same wells.
Tox21 Assay Protocol Summary: ER-beta-UAS-bla HEK293T cells were dispensed at 2,000 cells/4 uL of assay medium containing 2% charcoal stripped FBS per well into black wall/clear-bottom 1536-well plates using a Multidrop Combi (ThermoFisher Scientific, Waltham, MA) dispenser. After the assay plates were incubated at a 37C and 5% CO2 for 6 hr, 23 nL of compounds dissolved in DMSO, positive controls or DMSO only was transferred to the assay plate by a Pintool station (Kalypsys, San Diego, CA), followed by addition of 1 uL (1nM as final concentration) of 17-beta-estradiol (E2) in assay medium using a Flying Reagent Dispenser (FRD, Aurora Discovery, San Diego, CA). The plates were incubated at 37C and 5% CO2 for 16 hr. Then 1 uL of LiveBLAzer B/G FRET substrate was added using a Flying Reagent Dispenser, the plates were incubated at room temperature for 2 hours, and fluorescence intensity was measured by an Envision plate reader (PerkinElmer, Shelton, CT). For cell viability readout that measures cytotoxicity, 4 uL/well of CellTiter-Glo reagent was added into the assay plates using a FRD. After 30 min incubation at room temperature, the luminescence intensity in the plates was measured using a ViewLux (PerkinElmer) plate reader.
In the case of `COc1cccc(N)c1`, the Potency is reported as “inactive”. In the case of `CCCCCCCCCOC(=O)c1ccc(O)cc1`, the Potency is reported as 53.7 µM (active). In the case of `CCCCCCCCCCCCCCCCCC[N+](C)(C)C`, the Potency is reported as 30.7 µM (active). In the case of `O=C(O)c1c(Cl)cccc1Cl`, the Potency is reported as “inactive”. For `O=c1c(-c2ccccc2)c1-c1ccccc1`, the Potency was “inactive”. With `CC/C(=C(\c1ccc(O)cc1)c1ccc(OCCN(C)C)cc1)c1ccccc1` the Potency was 27.4 µM (active). In the case of `O=CC=C(c1ccccc1)c1ccccc1`, the Potency is reported as 27.5 µM (active). For `CN(C)c1ccc(C2(c3ccc(N(C)C)cc3)OC(=O)c3cc(N(C)C)ccc32)cc1`, the Potency was “inactive”. For `O=C1C=CC(=O)N1`, the Potency was 28 µM (active). In the case of `CCCC1O[C@@H]2C[C@H]3[C@@H]4CCC5=CC(=O)C=C[C@]5(C)[C@H]4[C@@H](O)C[C@]3(C)[C@]2(C(=O)CO)O1` (stereo not given in full), the Potency is reported as “inactive”. In the case of `CCOc1nc2cccc(C(=O)OC(C)OC(=O)OC3CCCCC3)c2n1Cc1ccc(-c2ccccc2-c2nn[nH]n2)cc1` (stereo not given), the Potency is reported as 19.3 µM (active). In the case of `CC(=O)OCC(C)OC(C)=O` (stereo not given), the Potency is reported as “inactive”. In the case of `Cn1cc(C(=O)[C@@H]2CCc3nc[nH]c3C2)c2ccccc21`, the Potency is reported as “inactive”. With `COc1ccc(C(=O)/C(Br)=C\C(=O)O)cc1` the Potency was “inactive”. With `Clc1ccc2nsnc2c1NC1=NCCN1` the Potency was “inactive”. With `C/C=C1/C(=O)C[C@H]2[C@@H]3CCC4=CC(=O)CC[C@]4(C)[C@H]3CC[C@]12C` the Potency was “inactive”. In the case of `N=C1N=C(N)c2cc3ccccc3cc21`, the Potency is reported as 38.6 µM (active). With `Clc1ccc(C(Cn2ccnc2)OCc2ccc(Sc3ccccc3)cc2)c(Cl)c1` (stereo not given) the Potency was “inactive”. In the case of `CCc1cc(Cc2cc(CC)cc(C(C)(C)C)c2O)c(O)c(C(C)(C)C)c1`, the Potency is reported as 24.3 µM (active). In the case of `NC(=O)CC[C@@H]1NC(=O)[C@H](Cc2ccccc2)NC(=O)[C@H](Cc2ccc(O)cc2)NC(=O)CCSSC[C@@H](C(=O)N2CCC[C@H]2C(=O)N[C@@H](CCCN=C(N)N)C(=O)NCC(N)=O)NC(=O)[C@H](CC(N)=O)NC1=O`, the Potency is reported as “inactive”. For `Nc1ccccc1O`, the Potency was “inactive”. With `CC(C)(C)c1ccc(C(=O)O)cc1` the Potency was “inactive”. In the case of `CCCCCCCC[P+](CCCCCCCC)(CCCCCCCC)CCCCCCCC`, the Potency is reported as 10.8 µM (active). For `Cc1[nH]nc2c1N=C(c1ccccc1Cl)c1cc([N+](=O)[O-])ccc1N2`, the Potency was 48.6 µM (active). In the case of `CCCCCCCCCCCCCC[P+](CCCC)(CCCC)CCCC` (tested in a mixture with another compound), the Potency is reported as 27.5 µM (active). For `CCCCCCCCCCCCCCCS(=O)(=O)Oc1ccccc1`, the Potency was “inactive”. In the case of `O=C(OCC(COC(=O)c1ccccc1)(COC(=O)c1ccccc1)COC(=O)c1ccccc1)c1ccccc1`, the Potency is reported as “inactive”. For `COC(=O)C1=C(C)NC(C)=C(C(=O)OCCc2ccc(N3CCN(C(c4ccccc4)c4ccccc4)CC3)cc2)C1c1cccc([N+](=O)[O-])c1` (stereo not given), the Potency was “inactive”. In the case of `CCOC(=O)O[C@H](C)OC(=O)c1ccc2c(c1)cc(C(=O)NC1CCN(C(C)C)CC1)n2Cc1cc(-c2ccc(Cl)s2)on1`, the Potency is reported as 22.7 µM (active). In the case of `Cc1cc2c(cc1C(F)(F)F)N(C(=O)Nc1ccc(Oc3cccnc3C)nc1)CC2`, the Potency is reported as “inactive”. For `CN(C)[C@@H]1C(=O)C(C(N)=O)=C(O)[C@@]2(O)C(=O)C3=C(O)c4c(O)ccc(Cl)c4[C@@H](O)[C@H]3C[C@@H]12`, the Potency was “inactive”. With `CCCCCCC[N+](CC)(CC)CCCCc1ccc(Cl)cc1` the Potency was “inactive”. With `c1ccc(CSCc2ccccc2)cc1` the Potency was “inactive”. With `CCC1OCC(COc2ccc(Oc3ccccc3)cc2)O1` (stereo not given) the Potency was “inactive”. For `Oc1cccc2cc3cccc(O)c3c(O)c12`, the Potency was “inactive”. With `CCCCN1CCCC[C@H]1C(=O)Nc1c(C)cccc1C` the Potency was “inactive”. In the case of `O=[N+]([O-])c1cc([N+](=O)[O-])c2ccc(S(=O)(=O)O)cc2c1O`, the Potency is reported as “inactive”. For `O=C(NOCC1CC1)c1ccc(F)c(F)c1Nc1ccc(I)cc1Cl`, the Potency was “inactive”. For `CCCCCOC(=O)CCCC`, the Potency was “inactive”. In the case of `O=C(N/N=C/c1ccccc1O)c1ccncc1`, the Potency is reported as “inactive”.
